CHO-K1 Ca antag: counter-screen for M1 antagonists: effect in parental CHO-K1 cells | actives 0.6% (n = 360,000) | inhibition, % at 3 µM | ATP-induced calcium, Fluo-8 fluorescence;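 active = inhibition above a per-plate cutoff, the plate's mean sample inhibition plus 3 SD, cut at about 24% in these data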;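 also: 0% = DMSO plus EC80 ATP and 100% = DMSO alone without ATP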
M1 antag: human M1 muscarinic receptor antagonists, primary screen, CHO-K1 cells, Fluo-8 calcium fluorescence, 1536-well | Muscarinic acetylcholine receptor M1 (Homo sapiens), P11229 | CHO-K1 hM1, ACh EC80 antagonist | inhibition, % at 3 µM | actives 1.3% (n = 360,000) | AID 588852, 2011;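 active = percent inhibition above its own plate's cutoff, namely the mean of that plate's compound wells plus 3 SD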;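 also: peak over basal fluorescence ratio during 140 s after agonist addition; 0% = ACh EC80 plus DMSO and 100% = DMSO alone without agonist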
Target sequence (P11229 whole entry, looked up): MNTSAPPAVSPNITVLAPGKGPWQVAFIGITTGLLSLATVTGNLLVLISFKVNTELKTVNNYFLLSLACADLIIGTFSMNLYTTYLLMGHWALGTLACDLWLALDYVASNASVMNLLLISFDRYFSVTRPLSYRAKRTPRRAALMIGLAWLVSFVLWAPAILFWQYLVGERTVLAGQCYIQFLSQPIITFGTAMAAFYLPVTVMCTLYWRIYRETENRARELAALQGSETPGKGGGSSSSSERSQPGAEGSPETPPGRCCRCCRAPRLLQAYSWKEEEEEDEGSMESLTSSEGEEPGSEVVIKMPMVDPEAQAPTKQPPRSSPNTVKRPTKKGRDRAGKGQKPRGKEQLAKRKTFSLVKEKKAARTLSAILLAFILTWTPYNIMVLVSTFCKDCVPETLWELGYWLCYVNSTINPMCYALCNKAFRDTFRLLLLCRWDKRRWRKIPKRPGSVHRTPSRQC
M1 ag: human M1 muscarinic receptor agonists, primary screen, Fluo-8 calcium fluorescence, CHO-K1 cells, HTS. CHO-K1 hM1, agonist mode; 0% DMSO, 100% acetylcholine EC100. activation, % at 3 µM. actives 0.33% (n = 360,000);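 active = activation above the run's mean compound activation plus 3 SD, cut at about 16% in these data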;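 also: peak over basal fluorescence ratio within a 140 s kinetic read after compound addition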
M1 PAM: human M1 muscarinic receptor positive allosteric modulators, primary screen, CHO-K1 cells, Fluo-8 calcium fluorescence, 1536-well; Muscarinic acetylcholine receptor M1 (Homo sapiens), P11229; CHO-K1 hM1, ACh EC20; 0% = ACh EC20, 100% = maximal ACh; actives 0.088% (n = 360,000); activation, % at 3 µM; AID 588819, 2011; in the data active = activation above about 19%, passing the limit was not always enough
CHO-K1 Ca PAM: nonselective calcium activators in parental CHO-K1 cells, primary screen, counter-screen for M1 PAM project, cell-based, Fluo-8 calcium fluorescence, full deck, 1536-well; activation, % at 3 µM; ATP EC20; 0% at ATP EC20, 100% at ATP max; actives 0.02% (n = 360,000); AID 602247, 2012;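 active = activation above the run cutoff, the mean activation of all test compounds plus 3 SD, cut at about 40% in these data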;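 also: peak over basal fluorescence ratio in a 140 s read after ATP addition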
M1 ag parental: counter-screen for M1 agonists: effect in parental CHO-K1 cells | Fluo-8 calcium fluorescence; scaled to maximal ATP response, vehicle zero | activation, % at 3 µM | actives 0.48% (n = 360,000); in the data active = activation above about 15%;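 also: untransfected CHO-K1 host cells lacking M1 receptor as counterscreen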
Starred values were filed as active, the others as inactive; / = not tested or not shown. The list is not random: actives were taken first. Their share in the collection is about 2.4%.

SMILES	CHO-K1 Ca antag	M1 antag	M1 ag	M1 PAM	CHO-K1 Ca PAM	M1 ag parental
CC1CCc2sc(C(=O)NN=C3CCCC3)cc2C1 (stereo not drawn)	13.7	-7.3	-1.8	9.7	-1.4	0.5
CC(=O)c1ccc(N2CCN(S(=O)(=O)c3ccc4c(c3)CC(C)N4C(C)=O)CC2)cc1 (stereo not drawn)	23.5	36.5*	1.6	-13.4	3.3	14.3
C[C@@H]1CN([C@@H](C)CO)C(=O)CCCn2cc(nn2)CO[C@H]1CN(C)C(=O)c1ccc2ccn(C)c2c1	-1.1	-26.9	-4.6	10.3	16.1	0.5
Cc1cc(C(=O)COc2ccc(C#N)cc2)c(C)n1-c1ccc2c(c1)OCO2	32.1*	3.3	-9.3	-9.5	-6.1	0.4
Cc1ccc(S(=O)(=O)NC(CCC(N)=O)C(=O)NCc2ccc3c(c2)OCO3)c(C)c1 (stereo not drawn)	-12.3	-7.6	-4.8	6.6	14.8	1.1
Cc1ccc(COc2ccc(CNCCCN3CCCCCC3=O)cc2)cc1	-13.9	46.1*	-10.1	-32.6	11.5	5.3
CCOC(=O)N1CCN(C(=O)/C(=C/c2ccc(OC)c(OC)c2)NC(=O)c2ccccc2)CC1	-0.6	-4.7	-4.1	10.6	12.9	-0.1
COc1ccc(-c2c[n+](CC(=O)OC3CC(C)CCC3C(C)C)c3n2CCC3)cc1 (stereo not drawn)	1.5	90.8*	-5.6	-22.3	7.5	0.9
O=C(COc1ccc(S(=O)(=O)Nc2ccc(Cl)cc2)cc1)N1CCOCC1	-0.1	6.1	17.7*	-2.1	6.2	9.6
Cc1ccc(NS(=O)(=O)c2ccc(-n3cccn3)cc2)nc1	31.1*	-6.5	-3.8	4.5	11.9	1.6
COc1ccccc1C(NC(=O)C1CCCCC1)c1c(O)ccc2ccccc12 (stereo not drawn)	2.6	5.2	-4.7	-3.5	16.1	20.2*
CN(C(=O)c1ccccc1OCc1ccc(Cl)cc1)c1ccccc1	1.2	74.9*	-6.2	-22.8	16.0	-0.1
Cc1c(Br)c(O)c(Br)c2sc(=O)oc12	3.4	-6.3	-1.3	4.5	6.2	-0.3
CCOc1ccc(C(=O)NCC(=O)N2CCN(C/C=C/c3ccccc3)CC2)cc1OCC	-6.6	29.5*	26.9*	-14.1	9.3	0.6
CCOC(=O)c1c(C)n(C)c2cc(Br)c(C)cc12	-11.4	-5.3	2.4	4.9	-0.4	-0.2
CCCOc1ccc(C(=O)NNC(=O)c2cccc(S(=O)(=O)N3CCN(C(C)=O)CC3)c2)cc1OC	-2.6	5.2	-4.1	-0.7	5.2	1.5
Cc1cc(C)c(NC(=O)c2ccc3c(c2)C(=O)N(Cc2cccnc2)C3=O)c(C)c1	-7.9	-5.2	-2.2	5.5	11.9	2.1
Cn1cnc2c1c(=O)n(CC(O)CO)c(=O)n2C (stereo not drawn)	5.7	29.2*	-0.2	-9.2	2.1	0.4
COc1ccc(NC(=O)c2cc(C3CCCCN3C(=O)c3ccc(Cl)cc3)on2)c(C)c1 (stereo not drawn)	-1.7	-3.7	-5.9	-3.3	-13.0	2.0
CN(CCOc1ccc(Cl)cc1)Cc1cccc(S(=O)(=O)N(C)C)c1	-8.3	16.3	31.8*	-7.0	10.1	8.8
COc1ccccc1C(=O)N1CCN(Cc2cn[nH]c2-c2ccc(F)cc2F)CC1	-12.4	-1.0	-5.0	3.3	27.3	0.9
CCCC(CCC)C(=O)Nc1ccc2c(c1)N(C(=O)CN1CCN(C)CC1)c1ccccc1CC2	-13.0	77.9*	-15.2	-38.3	-2.2	0.5
c1ccc(CN2CCC(N3CCN(Cc4ccc5c(c4)OCO5)CC3)CC2)cc1	-9.9	24.1	-4.3	-17.6	10.6	3.8
Cc1ccc(NC(=O)CSc2nnc(CNC(=O)c3c(F)cccc3Cl)o2)cc1	25.9*	9.4	-4.1	-4.7	-6.5	-0.1
COc1ccc(C(=O)O)cc1S(=O)(=O)NCc1ccncc1	11.2	-1.6	-0.6	10.4	-21.5	0.0
SMILES	CHO-K1 Ca antag	M1 antag	M1 ag	M1 PAM	CHO-K1 Ca PAM	M1 ag parental
COc1ccc(C(=O)Nc2ccc3c(c2)C(=O)N(C)C3=O)cc1OC	-12.7	-12.3	-5.1	9.4	18.5	2.0
CCCCCCCN1C(Nc2ccccc2)=NC[C@@H]1CC(C)C	-0.6	3.4	-5.8	-2.4	-0.3	3.9
O=C(Nc1ccc(Br)c(C(F)(F)F)c1)c1ccc(C(F)(F)F)cc1	15.5	63.4*	-0.3	-23.2	-5.3	12.5
O=C1/C(=C/c2ccc(O)c(O)c2)SC(=S)N1Nc1ccccc1	18.0	15.3	12.9	-2.6	-3.1	11.2
N#C/C(=C/c1ccc(N2CCOCC2)o1)c1nc2ccccc2[nH]1	14.6	30.9	25.2*	-17.2	-10.4	18.9*
C=C1C(C(=O)Nc2ccc(OCC)cc2)C1C(=O)Nc1ccc(OCC)cc1 (stereo not drawn)	0.5	8.4	-3.7	-1.1	-4.1	5.4
CCc1ccc(C(C)NC(=O)c2cccs2)cc1 (stereo not drawn)	-4.8	-5.7	1.3	8.3	4.2	3.0
CCOC(=O)c1c(C)[nH]c(C(=O)COC(=O)C2CC2)c1C	12.9	30.9*	-0.2	-11.8	-24.1	-0.3
CCC(NC(=O)CNC(=O)c1ccc2c(c1)OCO2)c1ccc(Br)cc1 (stereo not drawn)	3.7	-4.4	7.7	4.1	-12.9	2.3
O=c1ccc(-c2ccc(S(=O)(=O)Nc3ccc(F)cc3)o2)n[nH]1	-10.1	-9.1	-1.5	4.2	30.4	0.4
CC(C)CN(C(=O)CSc1nc2ccccc2c(=O)n1C)C1CCS(=O)(=O)C1 (stereo not drawn)	-3.7	-1.8	-4.8	2.6	5.2	0.2
CN1C[C@@H]2C(c3ccc(C(F)(F)F)cc3)C3(c4cccnc4)CC2(C3)[C@H]1c1ccccc1 (stereo partly drawn)	-12.4	31.5*	-9.5	-32.2	22.3	0.2
C=CCN(c1ccccc1)S(=O)(=O)c1cccc(C(=O)NNC(=O)c2ccncc2)c1	-8.7	-10.7	-2.5	9.6	15.7	1.9
C=CCNCc1ccc(C(=O)NCCCCCCC)cc1[N+](=O)[O-]	-9.5	3.7	-6.6	-1.9	-14.7	0.8
Cc1cccc(N2CCN(C(=O)C3CC(=O)N(c4ccc5c(c4)OCCO5)C3)CC2C)c1 (stereo not drawn)	-0.8	29.9*	2.0	-17.9	-3.1	11.2
O=C(Oc1ccccc1N1CCOCC1)c1ccccc1	-3.0	-10.6	-3.2	4.7	16.8	0.9
COc1ccc(-c2coc3c(C(=O)Nc4cc(OC)c(OC)c(OC)c4)cccc23)c(C)c1	-4.9	45.4*	-2.1	-22.1	-1.9	1.7
